Experimental data as given in PubChem BioAssay (NCATS).
Inconclusive results are not listed. A call without a number means that no potency is given here. The source made the active and inactive calls. Calls come from the whole dose curve; as a rule, active = well fitted cell-killing curve with a large enough effect; inconclusive = small, poorly fitted or top-dose-only effect; inactive = flat fitted curve, though single readings scatter.

assay: qHTS of pediatric cancer cell lines to identify multiple opportunities for drug repurposing: Primary screen for BT-37 cells (AID 1347094); details: BT-37 viability, CellTiter-Glo luminescence, 48 h; series mostly up to 57.3 µM
Text: Drug repurposing or repositioning has been offered as a strategy for drug development in oncology programs. This approach has special potential for childhood cancers and other rare or orphan diseases, where the expected return on new drug development has been a disincentive to pharmaceuticals. […] In this project we exploit the poly-pharmacology of drugs to discover new indications via phenotypic screening of a panel of 19 well-characterized cell lines derived from solid tumors seen in children and adolescents. The goal is to identify approved drugs with previously unrecognized anticancer properties that has the potential to reveal new mechanisms and biological processes involved in carcinogenesis or drug resistance. We employed a titration-based paradigm (quantitative high-throughput screening or qHTS), where all compounds were tested at multiple concentrations for their effect on cell viability. Concentration-response curves (CRCs) were derived directly from the primary screen, and both potency and efficacy values were used to identify compounds with robust bioactivity profiles. We screened the NIH Chemical Genomics Center (NCGC) Pharmaceutical Collection (NPC) and Mechanism Interrogation Plate (MIPE) small molecule collections of approved and investigational compounds against these cell lines; and measured metabolically active cells after 48 hours of compound treatment as a proxy for cell viability. […] Assay Submitter: Nathalia J. Martinez, National Center for Advancing Translational Sciences, National Institutes of Health, Rockville, MD, USA; email: natalia.martinez@nih.gov Shen, M et al. Quantitative high-throughput phenotypic screening of pediatric cancer cell lines identifies multiple opportunities for drug repurposing. Oncotarget 2017 Dec 19;9(4):4758-4772. PMID 29435139.
The cells were obtained from University of North Carolina (UNC), Pediatric Preclinical Testing Program (PPT), and Coriell Institute (CI). qHTS cell viability assay: Cells were assayed in growth media at a density of 500-1,000 cells/well. Five microliters of cells were dispensed into 1,536-well, white, solid-bottom, TC-treated plates (Greiner Bio One) using a multidrop dispenser and incubated at 37 degrees C, 5% CO2, under a humidified atmosphere for 5 hours. Twenty-three nanoliters of compounds and controls (neutral control DMSO or positive control bortezomib at final concentration of 2.3 µM) were subsequently transferred by Kalypsys pintool. For primary screens, the MIPE collection was tested at 11-point dilutions (final concentrations range from 0.78 nM to 46 µM) and the NPC collection at 8-point dilutions (final concentrations range from 0.59 nM to 46 µM). Compounds tested in follow-up screens were assayed at 11-point dilutions. Cells were incubated for 48 hours, followed by addition of 3 µL of CellTiter-Glo (Promega). After a 15 min incubation at room temperature, samples were analyzed for luminescence intensity using a ViewLux High-throughput CCD imager equipped with clear filters.
Potency is the fitted concentration of half-maximal effect.

Which Potency does the source give for `CC(C)(C)OC(=O)c1ncn2c1[C@@H]1CCCN1C(=O)c1c(Br)cccc1-2` here?
The Potency was “inactive”.

With `COP(=O)(OC)OC=C(Cl)Cl` as the compound, how does the Potency read?
The Potency was “inactive”.

With `CC1N=C(N)OC1c1ccccc1` (stereo not given) as the compound, how does the Potency read?
The Potency was “inactive”.

For `CN(C)C(=O)Oc1cc(OC(=O)N(C)C)cc(C(O)CNC(C)(C)C)c1` (stereo not given), which Potency is on record?
Its Potency is “inactive”.

Which Potency does the source give for `O=C1CN2CCOC2(c2ccccc2Cl)c2cc(Cl)ccc2N1` (stereo not given) here?
Its Potency is “inactive”.

With `ClCCCN1CCN(c2cccc(Cl)c2)CC1` as the compound, how does the Potency read?
The Potency was “inactive”.

For `CCOP(=S)(OCC)O/N=C(\C#N)c1ccccc1`, which Potency is on record?
The Potency was “inactive”.

Which Potency does the source give for `CN1C(=O)CN=C(c2ccccc2)c2cc(Cl)ccc21` here?
The Potency was “inactive”.

For `C[N+](C)(C)CCOC(=O)C(O)(c1ccccc1)c1ccccc1`, which Potency is on record?
The Potency was “inactive”.

For `COP(=O)(OC)C(O)C(Cl)(Cl)Cl` (stereo not given), which Potency is on record?
Its Potency is “inactive”.

Which Potency does the source give for `CC[C@]1(O)CC[C@H]2[C@@H]3CCC4=CCCC[C@@H]4[C@H]3CC[C@@]21C` here?
Its Potency is “inactive”.

Which Potency does the source give for `CCCOC(=O)Cc1ccc(OCC(=O)N(CC)CC)c(OC)c1` here?
Its Potency is “inactive”.

For `O=C(O)c1nn(Cc2ccc(Cl)cc2Cl)c2ccccc12`, which Potency is on record?
The Potency was “inactive”.

Which Potency does the source give for `C[N+]1(CCC(C(N)=O)(c2ccccc2)c2ccccc2)CCCCC1` here?
Its Potency is “inactive”.

Which Potency does the source give for `COP(=S)(OC)Oc1ccc(S(N)(=O)=O)cc1` here?
Its Potency is “inactive”.

Which Potency does the source give for `O=C(O)Cc1ccccc1` here?
Its Potency is “inactive”.

For `C#C[C@]1(O)C=C[C@H]2[C@@H]3CCC4=CC(=O)CC[C@@H]4[C@H]3CC[C@@]21CC`, which Potency is on record?
Its Potency is “inactive”.

For `CCC(=O)O[C@H]1CC[C@H]2[C@@H]3CCC4=CC(=O)CC[C@]4(C)[C@H]3CC[C@]12C`, which Potency is on record?
Its Potency is “inactive”.

With `COC(=O)C1=CCCN(C)C1` as the compound, how does the Potency read?
The Potency was “inactive”.

With `Cc1c(Cl)c(=O)oc2cc(OP(=O)(OCCCl)OCCCl)ccc12` as the compound, how does the Potency read?
The Potency was “inactive”.

With `C[C@]12CC[C@H]3[C@@H](CCC4=CC(=O)CC[C@@]43C)[C@@H]1CC[C@@H]2C(=O)O` as the compound, how does the Potency read?
Its Potency is “inactive”.

For `CC(Cc1ccc2c(c1)OCO2)NO` (stereo not given), which Potency is on record?
Its Potency is “inactive”.

Which Potency does the source give for `C[N+]1(C)[C@@H]2CC[C@H]1CC(OC(=O)C(CO)c1ccccc1)C2` (stereo not given in full) here?
Its Potency is “inactive”.

Which Potency does the source give for `CNC(C)Cc1ccc2c(c1)OCO2` (stereo not given) here?
The Potency was “inactive”.

With `CCOC(=O)C(c1c(O)c2ccccc2oc1=O)c1c(O)c2ccccc2oc1=O` as the compound, how does the Potency read?
The Potency was “inactive”.

With `CC1COC2(c3ccccc3Cl)c3cc(Cl)ccc3NC(=O)CN12` (stereo not given) as the compound, how does the Potency read?
The Potency was “inactive”.

With `CCc1ccc(C2CCNCC2)cc1` as the compound, how does the Potency read?
The Potency was “inactive”.

For `C=CCOC(Cn1ccnc1)c1ccc(Cl)cc1Cl` (stereo not given), which Potency is on record?
The Potency was “inactive”.

Which Potency does the source give for `CC(Cc1ccccc1)NCCCCl` (stereo not given) here?
Its Potency is “inactive”.

Which Potency does the source give for `CN(C)CCc1c[nH]c2ccccc12` here?
Its Potency is “inactive”.

With `CN1C(=O)CN=C(c2ccccc2)c2cc([N+](=O)[O-])ccc21` as the compound, how does the Potency read?
Its Potency is “inactive”.

For `CC(C(O)c1ccccc1)N(C)C/C=C/c1ccccc1` (stereo not given), which Potency is on record?
The Potency was “inactive”.

Which Potency does the source give for `CC(C)=C[C@@H]1[C@@H](C(=O)OCc2coc(Cc3ccccc3)c2)C1(C)C` here?
The Potency was “inactive”.

With `CC1Sc2c(C(=O)O)c(=O)c3cc(F)c(N4CCNCC4)cc3n21` (stereo not given) as the compound, how does the Potency read?
Its Potency is “inactive”.

With `O=C(N[C@@H]1N=C(c2ccccc2F)c2cccc3c2N(CC3)C1=O)c1cc2ccccc2[nH]1` as the compound, how does the Potency read?
Its Potency is “inactive”.

Which Potency does the source give for `NC(=O)CN1CCCC1=O` here?
The Potency was “inactive”.

For `CC[n+]1c(-c2ccccc2)c2cc(N)ccc2c2ccc(N)cc21`, which Potency is on record?
Its Potency is 2460 nM (active).

For `CCCCCCCCC(=O)NCc1ccc(O)c(OC)c1`, which Potency is on record?
The Potency was 1 nM (active).

With `Cc1ccc([N+](=O)[O-])[c]2c1[O][Hg]2` as the compound, how does the Potency read?
Its Potency is 1550 nM (active).

With `COc1cc(C[C@@H](C)N)c(OC)cc1Br` as the compound, how does the Potency read?
Its Potency is “inactive”.
